The list is not random: actives were taken first. Their share in the collection is about 3.9%.
HSP90 inh = HSP90 refolding inhibition in rabbit reticulocyte lysate; luciferase refolding luminescence, 3 h; inhibition, % at 5.6 µM; 0.91% of 290,000 active; AID 1789;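 active means inhibition above the screen-wide mean plus 3 SD, computed separately per campaign, cut at about 16% in these data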;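 further: 0% = DMSO wells and 100% = 60 µM geldanamycin wells; inhibitors lower the luminescence because luciferase stays unfolded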
aSyn 5UTR inh = MLPCN primary screen, SNCA 5' untranslated region; alpha-synuclein 5'UTR reporter, inhibitor activity; inhibition, % (tested at 7.5 µM); 0.82% of 300,000 active; in the data active means inhibition above about 60%; inconclusive means no clear call, values can overlap the other calls;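 further: H4 neuroglioblastoma cells stably carrying SNCA 5'UTR luciferase fusion; 0% = DMSO wells and 100% = positive control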
HIF-2a inh = blocks HIF-2a reporter activity | AID 624352 | inhibition, % at 18.8 µM | 786-0 RCC cells HIF-2a reporter, luciferase luminescence, overnight | 0.72% of 360,000 active;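 active means inhibition of the luminescence signal of 40% or more relative to plate controls, in a single-dose primary screen at 18.75 µM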
TWEAK Fn14 block = inhibitors of TWEAK-Fn14 interaction signaling | TWEAK-stimulated Fn14 reporter cells, luciferase luminescence, 8 h | inhibition, % at 10 µM | 2% of 360,000 active | AID 1159606; in the data active means inhibition above about 50%
TRAIL sens C8 = sensitizes caspase-8 expressing cells to TRAIL | NB7+C8 cells + TRAIL, ATPlite viability luminescence | inhibition (viability loss, TRAIL sensitization), % at 10 µM | 1% of 360,000 active | AID 624354;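 active means compounds causing at least 50% loss of cell viability in the single-dose screen, relative to plate controls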
TROY NFkB inh = TROY signaling inhibition; Q293 LMP1-TROYcd NF-kB luciferase reporter, 4 h; inhibition, % at 10 µM; 0.98% of 360,000 active; AID 1347056;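 active means compounds whose plate-normalised and pattern-corrected inhibition of the luciferase reporter signal at the single screening dose is 50% or more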
The depositor's hits bear a star; u = inconclusive; x = no result given.

SMILES	HSP90 inh	aSyn 5UTR inh	HIF-2a inh	TWEAK Fn14 block	TRAIL sens C8	TROY NFkB inh
O=C(C1CC(=O)N(c2ccc3c(c2)OCCO3)C1)N1CCN(c2ccccc2)CC1 (configuration not stated)	4.6	-10.4	14.7	63.5*	4.7	28.2
CCOn1c(=O)c(C)[n+]([O-])c2ccccc21	-0.7	13.1	15.5	85.3*	-1.5	x
O=C(Nc1cccc(C(F)(F)F)c1)Nc1nnc([C@H]2C[C@H](O)[C@@H](CO)O2)s1	x	x	15.7	30.7	-7.0	-10.6
Cc1c(CCC(=O)N2CCC(C(=O)O)CC2)c(=O)oc2cc3oc4c(c3cc12)CCCC4	2.5	74.1*	58.1*	41.4	-14.4	24.9
CN=c1scc(C)n1/N=C/c1cc(Br)c(O)c(Br)c1	1.8	-14.0	-37.1	-22.6	4.4	4.9
Cc1nc2nc(C)c(CCC(=O)NC(C)c3ccc4c(c3)OCCO4)c(C)n2n1 (configuration not stated)	0.4	3.7	-11.7	2.0	-11.0	4.4
Cc1nc(S/C(=C\c2ccc(OCc3ccccc3Cl)cc2)C(=O)O)n[nH]1	-3.6	x	0.5	82.8*	2.8	x
O=C(CSc1nnc(SCc2cccc3ccccc23)s1)N/N=C/c1c[nH]c2ccccc12	1.0	-78.2	-106.4	55.7*	6.7	-15.5
Cc1c(C(=O)Nc2cccnc2)oc2ccc(Br)cc12	-3.2	-246.2	-328.9	-15.9	50.0*	-70.0
CC1CC(=O)Nc2ccccc2N1C(=O)CSc1ccc2ccccc2n1 (configuration not stated)	x	x	-7.1	8.4	-6.1	-5.2
CSc1ccccc1C(=O)OCC(=O)NC1CC1	x	x	-21.2	14.5	-1.9	-3.3
COCCN1Cc2cccc(C(=O)Nc3ccc4c(c3)OCCO4)c2C1=O	7.6	13.7	13.3	73.7*	-5.9	56.1*
CCN1CCc2c(sc(NC(=O)c3ccc(S(=O)(=O)N(C)c4ccccc4)cc3)c2C(=O)NC)C1	0.9	3.8	24.1	16.2	55.0*	17.6
CCOC(=O)c1c2c(n(C)c1COC)C(=O)C(=O)c1ccc(Br)cc1-2	-1.4	92.1*	x	x	x	x
CN(C)S(=O)(=O)c1cccc(NC(=O)CSc2ncnc3ccccc23)c1	-2.7	6.5	1.3	64.0*	19.2	38.3
COc1ccc(NC(=O)c2cc3cccc(OC)c3oc2=Nc2ccc(C(=O)O)cc2)cc1OC	-0.3	-116.3	-10.6	82.6*	27.4	46.4
COc1ccc(OC)c(NC(=O)CSc2nc3[nH]c(=O)[nH]c(=O)c3s2)c1	x	x	-117.6	-8.2	-0.2	-5.6
O=c1c2cc([N+](=O)[O-])cc([N+](=O)[O-])c2[nH]n1-c1ccccc1	-2.0	0.8	1.4	2.6	-6.7	3.7
COC(=O)C(C#N)(CCC(=O)c1ccccc1)CCC(=O)c1ccccc1	x	x	11.0	-3.1	5.5	18.6
COc1cccc(/C=C2/Sc3ccc(C(=O)NCCN4CCCCCC4)cc3NC2=O)c1	0.6	44.9	14.7	-18.3	75.4*	2.3
O=C(CSCC(=O)N1CCN(c2ccccc2)CC1)Nc1nc(-c2ccc(Cl)s2)cs1	-1.9	5.4	-139.0	72.0*	20.2	30.5
CC1=Nc2ccccc2/C1=C/c1sc(=S)n(-c2cccc(C(=O)O)c2)c1O	0.4	13.3	41.0*	19.2	2.2	20.4
COc1ccc(CN2CCC3CC2c2cc(-c4cccc(C)c4)ccc23)cc1 (configuration not stated)	x	x	-7.4	-23.1	16.5	-7.5
Cc1c(C(=O)Nc2cnccn2)oc2ccccc12	-2.5	-106.9	-232.4	-1.3	19.4	-51.8
c1ccc(-c2ccc(-c3nccc4ccccc34)[nH]2)cc1	13.7	x	x	x	x	x
SMILES	HSP90 inh	aSyn 5UTR inh	HIF-2a inh	TWEAK Fn14 block	TRAIL sens C8	TROY NFkB inh
N#C/C(=C/c1ccc(N2CCCCCC2)o1)c1ccc(Cl)cc1	-4.0	-299.3	45.1*	1.0	38.9	-9.1
CCO[C@H]1OC(C(=O)NCc2nc3ccccc3[nH]2)=C[C@@H](c2cn(C(C)=O)c3ccccc23)[C@@H]1CCCO	x	24.7	22.3	5.1	14.1	10.4
COc1cccc(/C=N/NC(=S)Nc2cccc(S(=O)(=O)N(C)C)c2)c1	4.2	-6.9	-40.1	7.4	-5.5	-21.5
COC(=O)c1cc(S(=O)(=O)NCC2CCN(CCc3cccs3)CC2)c[nH]1	-3.7	-7.9	4.3	-3.6	0.9	1.3
C[C@H]1COC(=O)[C@H](Cc2ccc(F)cc2)C/C=C\C[C@H](CC(=O)NCCO)C(=O)N1	x	x	5.1	4.2	16.8	-9.4
Cc1ccc(S(=O)(=O)Nc2ccccc2-c2ccccc2NS(=O)(=O)c2ccc(C)cc2)cc1	-5.2	-3.7	12.7	-1.4	0.1	51.5*
O=C(N/N=C/c1sc(N2CCOCC2)nc1-c1ccccc1)c1ccc(O)cc1	4.5	-22.9	-16.2	32.0	-25.3	-22.8
CCn1c2ccccc2c2cc(CNCc3ccc(OC)cc3OC)ccc21	8.8	62.6*	17.0	26.4	9.1	37.7
O=C(NCCCc1ccccc1)C1CC(=O)N(c2ccc3c(c2)OCCO3)C1 (configuration not stated)	9.2	-2.8	16.2	71.0*	-7.8	26.2
O=C1Nc2ccccc2C(=O)N(c2ccc3c(c2)OCCO3)C1C(=O)NC1CC1 (configuration not stated)	x	x	5.4	x	16.9	x
CCN=C1S/C(=C\c2cn(CC(=O)NCc3ccco3)c3ccccc23)C(=O)N1CC	8.5	65.5*	4.8	8.9	-3.3	2.3
COC(=O)c1ccccc1NC(=S)NC(=O)c1cccc2ccccc12	-1.1	-1.0	7.8	59.8*	8.1	26.7
O=C1c2ccccc2C(c2nnnn2-c2ccc3c(c2)OCCO3)N1Cc1cccnc1 (configuration not stated)	x	x	1.2	-8.0	3.3	-1.9
S=c1[nH]nc(-c2ccncc2)n1/N=C/C=C/c1ccccc1	8.7	11.4	17.3	41.0	-21.8	18.3
O=c1/c(=C\c2cccn2-c2ccccc2)sc2nc3ccccc3n12	-4.3	x	-95.8	61.4*	1.7	45.1
O=C(O)C1(C(=O)O)CCC2(CCCCC2)CC1	x	x	9.7	4.8	-3.4	-3.9
O=C(COc1ccccc1)Nc1ccc(Cl)cn1	1.2	-114.4	-209.2	-15.2	1.1	-41.5
COc1ccc(-c2nnc(SCC(=O)c3[nH]c(C)c(C(C)=O)c3C)o2)cc1	2.8	x	1.3	30.4	48.4*	21.8
c1ccc2nc(-c3ccncc3)ccc2c1	1.3	-96.2	-192.9	-16.9	-6.5	-21.2
CC(=O)Nc1ccc(C2C(=O)c3ccccc3C2=O)cc1	-0.9	-1.3	-131.3	5.3	61.6*	1.0
Cc1ccc2nc(-c3ccc(NC(=O)c4ccco4)cc3)[nH]c2c1	4.5	-162.9	-267.5	3.2	27.1	-41.4
